Laboratory results reported in article PMC7862700, “An all-to-all approach to the identification of sequence-specific readers for epigenetic DNA modifications on cytosine”.

Key:
Experiment in all cases: DAPPL (digital affinity profiling via proximity ligation, sequencing); 10 mM Tris-HCl pH 7.5, 50 mM NaCl, 1 mM DTT, 4% glycerol, room temperature, 30 min; GST-TFs on glutathione beads, 16-mer random dsDNA library, 0.1% formaldehyde crosslink after washing; high values mean tight binding
Details in all cases: protein: recombinant; tags: N-terminal GST; dsDNA, one strand shown
FLI1 = target: T1, FLI1 (Homo sapiens, UniProt Q01543 1-452)
T1 sequence: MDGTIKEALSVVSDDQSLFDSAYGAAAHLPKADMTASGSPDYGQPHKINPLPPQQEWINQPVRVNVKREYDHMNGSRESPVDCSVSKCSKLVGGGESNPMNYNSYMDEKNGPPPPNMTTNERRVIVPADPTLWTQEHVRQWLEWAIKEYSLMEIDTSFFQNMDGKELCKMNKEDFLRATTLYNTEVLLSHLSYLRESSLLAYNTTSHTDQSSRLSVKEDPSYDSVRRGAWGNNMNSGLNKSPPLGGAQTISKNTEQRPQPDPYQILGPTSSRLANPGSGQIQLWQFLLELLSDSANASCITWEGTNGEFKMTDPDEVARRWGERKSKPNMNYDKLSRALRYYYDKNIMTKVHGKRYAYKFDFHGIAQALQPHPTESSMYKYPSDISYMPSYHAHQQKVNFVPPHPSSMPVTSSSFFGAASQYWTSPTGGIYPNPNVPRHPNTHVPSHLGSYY
Procedure, shortened: (§1)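 The binding signal reported is, for every hexamer, its read frequency for a factor over its read frequency for the tag-only sample. Reads came from pools of yeast-expressed, GST-fused human transcription factors on glutathione beads, barcoded with DNA and mixed with that sample, which were incubated with 200 nmole of a random double-stranded 16-mer DNA library in Tris/NaCl/DTT/glycerol buffer at room temperature for 30 min. After washing, the pools were crosslinked with 0.1% formaldehyde, proximity-ligated with BsaI/T4 ligase for 1 h at 37 °C, PCR-amplified and sequenced on an Illumina NextSeq500.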

ELK1 = target: T2, ELK1 (Homo sapiens, UniProt P19419 1-428)
T2 sequence: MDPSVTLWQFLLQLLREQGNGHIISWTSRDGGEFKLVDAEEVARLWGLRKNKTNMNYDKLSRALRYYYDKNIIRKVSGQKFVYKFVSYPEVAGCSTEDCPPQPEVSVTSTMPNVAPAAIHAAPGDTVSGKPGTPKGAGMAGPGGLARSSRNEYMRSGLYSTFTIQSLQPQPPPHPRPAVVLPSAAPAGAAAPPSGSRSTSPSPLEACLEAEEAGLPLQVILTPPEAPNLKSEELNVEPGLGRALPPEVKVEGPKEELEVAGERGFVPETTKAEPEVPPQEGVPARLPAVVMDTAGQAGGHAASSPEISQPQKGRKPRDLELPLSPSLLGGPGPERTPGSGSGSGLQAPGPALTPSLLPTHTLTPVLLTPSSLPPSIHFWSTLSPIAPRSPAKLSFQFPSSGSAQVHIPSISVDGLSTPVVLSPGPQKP
Procedure, shortened: as §1

GABPA = target: T3, GABPA (Homo sapiens, UniProt Q06546 1-454)
T3 sequence: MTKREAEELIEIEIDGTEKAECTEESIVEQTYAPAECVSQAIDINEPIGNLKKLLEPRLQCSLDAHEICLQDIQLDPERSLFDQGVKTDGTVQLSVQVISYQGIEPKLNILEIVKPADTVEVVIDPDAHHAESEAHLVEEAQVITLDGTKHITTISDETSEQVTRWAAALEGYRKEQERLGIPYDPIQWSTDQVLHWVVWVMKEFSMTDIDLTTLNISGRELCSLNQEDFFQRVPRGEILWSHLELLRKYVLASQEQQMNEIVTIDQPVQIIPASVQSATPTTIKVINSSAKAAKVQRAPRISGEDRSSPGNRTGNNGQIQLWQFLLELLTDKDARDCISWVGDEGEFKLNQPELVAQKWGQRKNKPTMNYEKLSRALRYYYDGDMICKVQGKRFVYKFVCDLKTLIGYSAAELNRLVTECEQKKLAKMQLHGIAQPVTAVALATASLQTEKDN
Procedure, shortened: as §1

ERG = target: T4, ERG (Homo sapiens, UniProt P11308 1-479)
T4 sequence: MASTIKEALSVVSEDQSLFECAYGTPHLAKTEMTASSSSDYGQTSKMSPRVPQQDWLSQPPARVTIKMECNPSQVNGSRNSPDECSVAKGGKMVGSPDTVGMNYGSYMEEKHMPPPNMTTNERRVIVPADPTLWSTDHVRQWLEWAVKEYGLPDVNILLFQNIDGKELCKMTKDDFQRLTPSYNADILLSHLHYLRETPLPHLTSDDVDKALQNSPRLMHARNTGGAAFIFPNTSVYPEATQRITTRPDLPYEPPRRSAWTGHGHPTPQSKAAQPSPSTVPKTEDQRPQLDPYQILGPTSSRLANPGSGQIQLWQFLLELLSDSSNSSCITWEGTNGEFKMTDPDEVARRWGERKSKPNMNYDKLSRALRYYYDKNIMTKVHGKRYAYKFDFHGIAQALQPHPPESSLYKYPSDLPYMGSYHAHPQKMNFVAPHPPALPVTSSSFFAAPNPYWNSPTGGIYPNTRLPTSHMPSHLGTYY
Procedure, shortened: as §1

ELF1 = ELF1 (Homo sapiens, UniProt P32519 1-619)
Chain of ELF1 (P32519 whole entry): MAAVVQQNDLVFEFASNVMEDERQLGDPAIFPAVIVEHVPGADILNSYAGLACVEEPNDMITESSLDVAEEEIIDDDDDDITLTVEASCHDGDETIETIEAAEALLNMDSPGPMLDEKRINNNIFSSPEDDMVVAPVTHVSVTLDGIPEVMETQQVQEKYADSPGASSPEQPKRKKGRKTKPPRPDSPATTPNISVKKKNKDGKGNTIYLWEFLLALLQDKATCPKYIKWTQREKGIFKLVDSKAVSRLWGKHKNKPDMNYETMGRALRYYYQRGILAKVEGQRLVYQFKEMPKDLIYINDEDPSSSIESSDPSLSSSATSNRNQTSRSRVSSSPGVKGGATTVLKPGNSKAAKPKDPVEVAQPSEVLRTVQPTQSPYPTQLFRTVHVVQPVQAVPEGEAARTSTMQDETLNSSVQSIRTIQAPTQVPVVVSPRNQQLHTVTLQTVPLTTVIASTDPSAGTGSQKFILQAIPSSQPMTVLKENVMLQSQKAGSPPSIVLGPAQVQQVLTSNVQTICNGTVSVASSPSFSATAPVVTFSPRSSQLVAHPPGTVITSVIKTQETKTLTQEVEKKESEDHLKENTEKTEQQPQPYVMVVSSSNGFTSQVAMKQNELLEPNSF
Procedure, shortened: as §1

EHF = target: T5, EHF (Homo sapiens, UniProt Q9NZC4 1-300)
T5 sequence: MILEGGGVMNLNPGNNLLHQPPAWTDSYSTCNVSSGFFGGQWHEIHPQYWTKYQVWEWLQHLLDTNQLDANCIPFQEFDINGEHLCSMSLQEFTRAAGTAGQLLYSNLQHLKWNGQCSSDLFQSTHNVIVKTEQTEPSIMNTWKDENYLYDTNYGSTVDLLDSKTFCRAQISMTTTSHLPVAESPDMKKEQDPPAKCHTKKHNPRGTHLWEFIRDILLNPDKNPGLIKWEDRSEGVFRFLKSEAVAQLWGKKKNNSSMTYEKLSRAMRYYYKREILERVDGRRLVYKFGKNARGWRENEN
Procedure, shortened: as §1

SPIB = SPIB (Homo sapiens, UniProt Q01892 1-262)
Chain of SPIB (Q01892 whole entry): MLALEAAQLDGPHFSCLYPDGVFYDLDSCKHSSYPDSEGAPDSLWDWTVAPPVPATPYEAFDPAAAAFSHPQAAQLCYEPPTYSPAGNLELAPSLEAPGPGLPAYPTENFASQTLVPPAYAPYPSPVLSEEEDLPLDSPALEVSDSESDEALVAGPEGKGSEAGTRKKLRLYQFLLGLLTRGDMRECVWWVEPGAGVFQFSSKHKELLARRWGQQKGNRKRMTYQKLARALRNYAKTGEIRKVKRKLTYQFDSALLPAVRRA
Procedure, shortened: as §1

ELK3 = target: T6, ELK3 (Homo sapiens, UniProt P41970 1-407)
T6 sequence: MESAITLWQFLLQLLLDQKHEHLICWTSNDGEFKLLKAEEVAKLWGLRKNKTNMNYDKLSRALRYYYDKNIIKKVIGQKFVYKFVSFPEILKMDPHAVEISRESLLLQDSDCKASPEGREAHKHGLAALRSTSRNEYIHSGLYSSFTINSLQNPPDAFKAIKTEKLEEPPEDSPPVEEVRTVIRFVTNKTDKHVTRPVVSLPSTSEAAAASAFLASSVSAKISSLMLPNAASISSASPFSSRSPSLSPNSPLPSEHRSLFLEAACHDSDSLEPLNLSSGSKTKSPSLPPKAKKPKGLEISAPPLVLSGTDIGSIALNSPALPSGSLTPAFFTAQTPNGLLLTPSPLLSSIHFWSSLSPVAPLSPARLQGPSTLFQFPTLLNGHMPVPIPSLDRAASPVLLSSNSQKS
Procedure, shortened: as §1

SPI1 = SPI1 (Homo sapiens, UniProt P17947 1-270)
Procedure, shortened: as §1

Sequence | binding signal (FLI1) | binding signal (ELK1) | binding signal (GABPA) | binding signal (ERG) | binding signal (ELF1) | binding signal (EHF) | binding signal (SPIB) | binding signal (ELK3) | binding signal (SPI1)
CGCTTG | 1.1 fold enrichment (6-mer frequency, TF over GST control) | 1.14 fold enrichment (6-mer frequency, TF over GST control) | 1.09 fold enrichment (6-mer frequency, TF over GST control) | 1.05 fold enrichment (6-mer frequency, TF over GST control) | 1.07 fold enrichment (6-mer frequency, TF over GST control) | 1.04 fold enrichment (6-mer frequency, TF over GST control) | 1.25 fold enrichment (6-mer frequency, TF over GST control) | 1.07 fold enrichment (6-mer frequency, TF over GST control) | 
GCGCCC | 1.07 fold enrichment (6-mer frequency, TF over GST control) | 1.1 fold enrichment (6-mer frequency, TF over GST control) | 1.11 fold enrichment (6-mer frequency, TF over GST control) | 1.13 fold enrichment (6-mer frequency, TF over GST control) | 1.11 fold enrichment (6-mer frequency, TF over GST control) | 1.03 fold enrichment (6-mer frequency, TF over GST control) | 1.09 fold enrichment (6-mer frequency, TF over GST control) | 1.18 fold enrichment (6-mer frequency, TF over GST control) | 
GATGGT | 1.25 fold enrichment (6-mer frequency, TF over GST control) | 1.16 fold enrichment (6-mer frequency, TF over GST control) | 1.16 fold enrichment (6-mer frequency, TF over GST control) | 1.23 fold enrichment (6-mer frequency, TF over GST control) | 1.14 fold enrichment (6-mer frequency, TF over GST control) | 1.06 fold enrichment (6-mer frequency, TF over GST control) | 1.19 fold enrichment (6-mer frequency, TF over GST control) | 1.17 fold enrichment (6-mer frequency, TF over GST control) | 
CGACGA | 1.19 fold enrichment (6-mer frequency, TF over GST control) | 1.03 fold enrichment (6-mer frequency, TF over GST control) | 1.11 fold enrichment (6-mer frequency, TF over GST control) | 1.18 fold enrichment (6-mer frequency, TF over GST control) | 1.09 fold enrichment (6-mer frequency, TF over GST control) | 1.14 fold enrichment (6-mer frequency, TF over GST control) | 1.2 fold enrichment (6-mer frequency, TF over GST control) | 1.2 fold enrichment (6-mer frequency, TF over GST control) | 
CAGATG | 1.05 fold enrichment (6-mer frequency, TF over GST control) | 1.09 fold enrichment (6-mer frequency, TF over GST control) | 1.04 fold enrichment (6-mer frequency, TF over GST control) | 1.09 fold enrichment (6-mer frequency, TF over GST control) | 1.08 fold enrichment (6-mer frequency, TF over GST control) |  |  |  | 1 fold enrichment (6-mer frequency, TF over GST control)
CGATCA | 1.15 fold enrichment (6-mer frequency, TF over GST control) | 1.13 fold enrichment (6-mer frequency, TF over GST control) | 1.15 fold enrichment (6-mer frequency, TF over GST control) | 1.07 fold enrichment (6-mer frequency, TF over GST control) | 1.2 fold enrichment (6-mer frequency, TF over GST control) |  | 1.06 fold enrichment (6-mer frequency, TF over GST control) | 1.23 fold enrichment (6-mer frequency, TF over GST control) | 1.02 fold enrichment (6-mer frequency, TF over GST control)
TACCTG | 1.13 fold enrichment (6-mer frequency, TF over GST control) | 1.21 fold enrichment (6-mer frequency, TF over GST control) | 1.12 fold enrichment (6-mer frequency, TF over GST control) | 1.17 fold enrichment (6-mer frequency, TF over GST control) | 1.09 fold enrichment (6-mer frequency, TF over GST control) | 1.16 fold enrichment (6-mer frequency, TF over GST control) | 1.25 fold enrichment (6-mer frequency, TF over GST control) | 1.15 fold enrichment (6-mer frequency, TF over GST control) | 
CAACGA | 1.05 fold enrichment (6-mer frequency, TF over GST control) | 1.08 fold enrichment (6-mer frequency, TF over GST control) | 1.08 fold enrichment (6-mer frequency, TF over GST control) | 1.07 fold enrichment (6-mer frequency, TF over GST control) | 1.1 fold enrichment (6-mer frequency, TF over GST control) | 1.01 fold enrichment (6-mer frequency, TF over GST control) | 1.03 fold enrichment (6-mer frequency, TF over GST control) | 1.09 fold enrichment (6-mer frequency, TF over GST control) | 
